This is a sample that favours compounds with a hit; in the whole collection about 4.3% have one here.
MITF TRPM1 inh: inhibitors of MITF-driven TRPM1 promoter in melanoma cells; 0.83% of 330,000 active; AID 488899; SK-MEL-5 TRPM1 promoter luciferase, 24 h; inhibition, % at 12.5 µM;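 active means mean inhibition across replicates of 60% or more, whatever share of single replicates reaches that level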
Peg3 promoter: reduces Peg3 promoter-driven luciferase expression in HeLa | inhibition, % at 20 µM | HeLa PEG-Prom luciferase reporter, luminescence, overnight | AID 588405 | 1.7% of 360,000 active;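 active means inhibition of at least 50% at 20 µM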
CF NFkB block: inhibitors of cystic fibrosis induced NF-kB. 0.86% of 360,000 active. AID 588850. KKLEB NF-kB-GFP reporter, PAF-induced, GFP fluorescence overnight. inhibition, % at 5 µM;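 active means at least 50% inhibition at 5 µM, scaled per plate between neutral and stimulator controls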;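 further: PAF is a Pseudomonas aeruginosa culture filtrate used as stimulus; plate controls were PAF-stimulated DMSO wells for no effect and unstimulated DMSO wells for full effect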
KKLEB cytotox: counter-screen for CF NF-kB inhibitors: cytotoxicity | KKLEB CF airway cells viability, ATPlite luminescence, overnight; stronger effect = lower value; cells stimulated with P. aeruginosa culture filtrate | activity change (cytotoxicity), % at 5 µM | 0.36% of 360,000 active | AID 602141;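 active means corrected activity change at or below -50% at 5 µM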
CHOP inh: blocks CHOP induction under ER stress; CHO-K1 CHOP-promoter luciferase, tunicamycin-induced, 15-18 h; inhibition, % at 10 µM; 3.8% of 220,000 active; AID 2732;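 active means compounds that reduced the stress-induced luciferase reporter signal by more than about 70% of percent inhibition, limit read from the data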;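 further: 0% = tunicamycin plus vehicle and 100% = wells without tunicamycin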
HIF-2a block: inhibitors of HIF-2a; 786-0 RCC cells HIF-2a reporter, luciferase luminescence, overnight; inhibition, % at 18.8 µM; 0.72% of 360,000 active; AID 624352;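 active means inhibition of the luminescence signal of 40% or more relative to plate controls, in a single-dose primary screen at 18.75 µM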
The depositor's hits bear a star; ? = inconclusive; · = no result given.

SMILES | MITF TRPM1 inh | Peg3 promoter | CF NFkB block | KKLEB cytotox | CHOP inh | HIF-2a block
CN(CC(=O)Nc1cccc(F)c1)CC(=O)Nc1cccc(S(=O)(=O)N2CCCCC2)c1 | 8.1 | 36.4 | -12.5 | 5.1 | · | 1.2
N=C1Sc2ccccc2C2=NCCCN12 | · | · | · | · | 1.1 | ·
O=C(c1ccc(Cl)cc1[N+](=O)[O-])N(Cc1ccccc1)Cc1ccccc1 | · | · | · | · | 73.3* | ·
COc1ccc(CN2CCN(C(c3ccc(F)cc3)c3ccc(F)cc3)CC2)c(OC)c1OC | 13.3 | 77.5* | 22.1 | -0.2 | · | -18.5
COc1ccc(C(=O)c2cc([N+](=O)[O-])ccc2N2CCOCC2)cc1 | 50.0 | 6.7 | 59.5* | -29.2 | -68.7 | 29.4
Cc1nn(CC(=O)Nc2ccc(Cl)cc2)c(=O)c2cc(-c3ccccc3)nn12 | 6.0 | -6.4 | 2.2 | 10.6 | · | 12.7
O=C(NC(Nc1nc2ccc([N+](=O)[O-])cc2s1)(C(F)(F)F)C(F)(F)F)c1cccnc1 | 78.0* | 12.4 | 54.9* | -47.5 | 90.3* | 11.7
COc1ccc2cc3c(N)nn(C(=O)c4cccc(F)c4)c3nc2c1 | -5.3 | 7.6 | 49.5 | -2.5 | 37.2 | 3.6
O=C(CC1(O)C(=O)Nc2ccc(Br)cc21)c1ccccc1 (configuration not stated) | · | -6.4 | 1.8 | 1.1 | · | 10.2
Cc1ccc(NS(=O)(=O)c2cc(NC(=O)c3ccc4c(c3)NC(=O)CS4)ccc2C)c(C)c1 | 23.8 | 43.7 | -7.8 | 7.5 | 23.9 | 29.7
c1ccc(-c2nn3c(C4CCCCC4)nnc3s2)cc1 | 3.3 | -4.5 | 14.7 | -11.4 | 77.9* | 15.8
CCc1ccc(NC(=S)NC2CCN(Cc3ccccc3)CC2)cc1 | -4.1 | 12.4 | -4.9 | 3.8 | 35.1 | -12.2
CC(CC(=O)O)Nc1ccccc1O (configuration not stated) | -2.1 | 7.4 | -1.9 | 1.7 | -28.0 | 19.2
COc1ccc(N2CCN(C(=O)c3cc(-c4cccs4)nc4ccccc34)CC2)cc1 | -12.3 | 11.7 | 21.0 | -9.0 | 36.2 | -12.0
Cc1ccn2c(Nc3ccccc3)c(-c3ccccn3)nc2c1 | ? | 33.3 | 27.2 | -20.8 | 83.8* | -21.6
CCOC(=O)N1CC=C2C(C#N)=C(N)C(C#N)(C#N)[C@H](c3ccccc3OCC)[C@H]2C1 | 14.3 | 20.1 | 7.3 | -1.4 | 74.0* | 27.0
CN1CC(=O)N(CC(=O)Nc2cccc3ccccc23)C1=O | · | 6.5 | 10.6 | -7.0 | · | 19.8
C=CC[n+]1ccc(/C=C2\C=Cc3cc(C)ccc3N2CC)c2ccccc21 | 83.8* | 43.1 | 48.4 | -33.1 | 74.6* | -18.3
O=C(Nc1nc2ccccc2s1)C1CCCN1S(=O)(=O)c1ccc(Cl)cc1 (configuration not stated) | 4.4 | -4.4 | -37.0 | 6.7 | 92.1* | -2.0
Cc1ccc(-c2oc3ncnc(N)c3c2-c2ccc(C)cc2)cc1 | 6.6 | 19.9 | 24.9 | -7.8 | 82.3* | -10.1
c1ccc(OCCNc2nc(NCC3CC3)nc3cc(-c4ccccc4)sc23)cc1 | · | 47.1 | 14.9 | -29.2 | · | -218.3
COc1cccc(/C=N/NC(=O)c2cc3c(OC)cccc3[nH]2)c1O | 15.0 | 40.0 | 0.9 | 5.5 | 92.0* | -4.3
COCCCNC(=O)Cn1c(=O)oc2cc(S(=O)(=O)N3CC(C)CC(C)C3)ccc21 (configuration not stated) | -1.6 | 4.4 | 5.5 | 0.5 | · | -2.4
O=C1C=C(c2cccc(Br)c2)C[C@@H](c2ccc3c(c2)OCO3)C1 | 13.2 | -33.3 | 27.4 | -11.2 | · | -9.6
COc1ccc(CCNCC(O)Cn2c3ccccc3c3ccccc32)cc1OC (configuration not stated) | 20.9 | 110.6* | 36.1 | -39.3 | 16.2 | 8.6
SMILES | MITF TRPM1 inh | Peg3 promoter | CF NFkB block | KKLEB cytotox | CHOP inh | HIF-2a block
CCCCN(C(=O)C1CC(=O)N(c2ccc(CC)cc2)C1)c1c(N)n(CCC)c(=O)[nH]c1=O (configuration not stated) | 9.5 | -9.7 | -6.6 | 6.4 | · | -0.6
O=C(Nc1nc(=O)c2ccccc2s1)c1ccc(F)cc1 | -55.8 | -267.9 | -18.6 | 3.9 | 91.2* | -289.0
CN(C)CCCNc1ncnc2sc(-c3ccccc3)cc12 | -34.4 | 71.0* | -20.7 | 4.3 | -3.7 | 0.7
Oc1ccc(COCc2ccccc2)c2cccnc12 | 22.6 | -56.1 | -2.6 | -3.9 | · | -38.4
COc1ccc(Cc2c(-c3ccc(C)cc3)nc3cc(C)c(Br)c(C)n23)c(C)c1 | · | -7.9 | 10.5 | -8.0 | · | -37.7
CCC(C(=O)Nc1ccc(S(=O)(=O)Nc2ncccn2)cc1)c1ccccc1 (configuration not stated) | 1.6 | 6.8 | -6.6 | 0.7 | · | 18.5
O=C(NN1c2ccccc2CCc2ccccc21)c1ccccc1Br | 16.3 | 7.4 | 12.6 | -9.6 | 76.3* | 19.0
CCOC(=O)c1c(-c2ccccc2)csc1NC(=S)NC | 15.3 | -4.1 | -1.7 | -10.1 | 92.6* | -7.9
CC(C)OCCCNC(=O)C1CCC(CNS(=O)(=O)c2ccccc2)CC1 (configuration not stated) | -7.3 | 12.0 | 1.3 | 7.6 | 19.2 | 2.8
O=C(Oc1c(CN2CCOCC2)cc(Cl)c2cccnc12)c1cccs1 | 69.2* | 26.1 | -2.2 | 3.5 | -60.0 | 13.0
Cc1cccc(N=N/C(=C\O)C(=O)c2ccc(Br)cc2)c1 | 17.2 | 33.1 | 35.4 | -11.5 | -33.9 | -33.8
CCc1ccc(CCC(=O)Nc2sc(C)c(C)c2C(=O)OC)o1 | 14.5 | 22.6 | 13.8 | -20.5 | 83.0* | 15.3
CCN1C[C@@H]2[C@@H]3C(=O)N(C)C(=O)[C@@H]3[C@](C)(C1=O)N2C(=O)c1ccc(C(F)(F)F)cc1 | -10.6 | 10.8 | 1.8 | -3.0 | · | 6.6
Nc1nc2ccccc2n1/N=C/c1ccc([N+](=O)[O-])s1 | 66.1* | 26.0 | -4.3 | -0.8 | 67.2 | -44.3
CC(C)c1ccc(NC(=O)Nc2nc(CN)cs2)cc1 | · | -270.1 | 5.0 | 5.6 | · | -52.0
CCN(CC)CC(C)(C)C(=O)/C=C/c1ccc(/C=C/C(=O)C(C)(C)CN(CC)CC)cc1 | 93.3* | 102.2* | 91.6* | -65.5* | · | 91.3*
O=C(COC(=O)/C=C/c1ccc(C(F)(F)F)cc1)NC1CCS(=O)(=O)C1 (configuration not stated) | -0.9 | 8.0 | -3.8 | 13.0 | · | 12.5
CCOCCCN(C(=O)c1snc(C(N)=O)c1N)C(C(=O)NC1CCCC1)c1ccc(OC)cc1 (configuration not stated) | -17.6 | 0.8 | 7.3 | -6.1 | · | 3.7
O=C(CN1C(=O)c2cccnc2Oc2ccc(Cl)cc21)Nc1ccccc1F | 5.1 | -16.2 | 11.9 | 1.6 | · | -13.9

Screening results (PubChem)
